Measurements taken from PubChem BioAssay (Tox21).
Several values for one entry are separate records, joined by “and”; a condition that tells them apart may be missing. Identical values can stand only once. Records with an inconclusive call do not appear. Where a call stands in place of a potency, no number is given. Activity calls are given as the source filed them. Calls follow the shape of the dose curve; as a rule, active = well fitted inhibition curve with a large enough effect in the repeat runs; inconclusive = weak or mixed curves; inactive = no such curve, though single readings can be large or run the other way.
Potency is read from the fitted curve at half-maximal effect.

What follows are molecules tested against Androgen receptor (Homo sapiens) (UniProt P10275) (assay: qHTS assay to identify small molecule antagonists of the androgen receptor (AR) signaling pathway using the MDA cell line in the presence of 0.5 nM R1881 (AID 1259243; also: nearly all actives have a fitted effect of over 50% in size)). Conditions: MDA-kb2 MMTV-luciferase, R1881 0.5 nM, 16 h; series mostly up to 92.4 µM.
Chain of Androgen receptor (Homo sapiens) (P10275 whole entry, looked up): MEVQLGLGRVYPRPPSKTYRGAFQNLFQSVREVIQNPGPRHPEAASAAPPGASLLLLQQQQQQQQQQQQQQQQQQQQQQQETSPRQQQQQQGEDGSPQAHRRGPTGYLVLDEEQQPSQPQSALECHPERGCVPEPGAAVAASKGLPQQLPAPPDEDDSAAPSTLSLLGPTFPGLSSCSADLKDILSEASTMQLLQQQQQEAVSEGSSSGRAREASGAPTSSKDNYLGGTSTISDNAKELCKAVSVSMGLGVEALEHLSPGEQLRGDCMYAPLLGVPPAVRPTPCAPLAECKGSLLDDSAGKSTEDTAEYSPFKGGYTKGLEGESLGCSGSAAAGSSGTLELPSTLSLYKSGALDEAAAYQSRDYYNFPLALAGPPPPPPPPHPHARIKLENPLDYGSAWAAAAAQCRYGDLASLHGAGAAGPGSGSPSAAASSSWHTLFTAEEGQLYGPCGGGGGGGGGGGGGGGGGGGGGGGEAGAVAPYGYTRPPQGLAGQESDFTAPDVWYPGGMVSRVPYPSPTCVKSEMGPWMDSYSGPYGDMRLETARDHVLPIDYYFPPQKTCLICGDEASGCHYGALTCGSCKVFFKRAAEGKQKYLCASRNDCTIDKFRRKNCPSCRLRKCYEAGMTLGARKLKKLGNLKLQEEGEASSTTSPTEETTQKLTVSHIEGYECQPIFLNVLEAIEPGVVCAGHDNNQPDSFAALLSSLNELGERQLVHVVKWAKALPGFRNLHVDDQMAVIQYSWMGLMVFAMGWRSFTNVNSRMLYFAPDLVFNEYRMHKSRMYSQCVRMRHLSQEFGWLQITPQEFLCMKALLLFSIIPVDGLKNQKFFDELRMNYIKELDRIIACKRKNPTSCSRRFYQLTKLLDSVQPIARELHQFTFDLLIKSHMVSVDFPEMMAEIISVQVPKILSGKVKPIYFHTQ
Description: U.S. Tox21 Program National Center for Advancing Translational Sciences [NCATS] NIH Chemical Genomics Center [NCGC] U.S. Environmental Protection Agency [EPA] National Institutes of Environmental Health Sciences [NIEHS] National Toxicology Program [NTP] U.S. Food and Drug Administration [FDA] Tox21 Assay Overview: Androgen receptor (AR) is an important member of the nuclear receptor family. Its signaling plays a critical role in AR-dependent prostate cancer and other androgen related diseases. Considerable attention has been given in the past decades to develop methods to study and screen for the environmental chemicals that have the potential to interfere with metabolic homeostasis, reproduction, developmental and behavioral functions. Therefore AR binding assay for screening androgen antagonists can be used to identify potential endocrine disruptors. MDA-kb2 cells (from ATCC, deposited by Wilson et al.) were used to screen for AR inhibitors against Tox21 compound libraries. These cells are human breast carcinoma cells that were stably transfected with a luciferase reporter gene under control of the MMTV promoter that contains response elements for both androgen receptor (AR) and glucocorticoid receptor (GR). The current screening for identification of AR inhibitors against Tox21 libraries used lower concentration (0.5 nM) of R1881 as a stimulator.
Tox21 Assay Protocol Summary: MDA-kb2 cells (cells cultured without CO2) were dispensed at 3,000 cells/well in 4 uL of culture medium into white wall/solid-bottom 1536-well plates (Corning Life Sciences, Corning, NY) using a Multidrop Combi (ThermoFisher Scientific, Waltham, MA) dispenser. After the assay plates were incubated at a 37C and 0% CO2 for 5 hr, 23 nL of compounds dissolved in DMSO, positive controls or DMSO only was transferred to the assay plate by a Pintool station (Kalypsys, San Diego, CA). The transfer of compounds was followed by the addition of 1 uL of 0.5 nM (final concentration) agonist (R1881)/culture medium using a Flying Reagent Dispenser (FRD, Aurora Discovery, San Diego, CA). The plates were incubated at 37C and 0% CO2 for 16 hr. For luciferase reporter gene assay, 4 uL of ONE-Glo reagent (Promega Corporation, Madison, WI) was added to each well using the FRD and after 30 min incubation at room temperature luminescence intensity was measured using ViewLux plate reader (PerkinElmer, Shelton, CT).
With `O=C(NC(=O)c1c(F)cccc1F)Nc1cc(Cl)c(OC(F)(F)C(F)F)c(Cl)c1` the Potency was “inactive”.
With `Nc1c(Oc2ccccc2)cc(O)c2c1C(=O)c1ccccc1C2=O` the Potency was “inactive”.
For `CCC(C)c1cc([N+](=O)[O-])cc([N+](=O)[O-])c1OC(=O)C=C(C)C` (stereo not given), the Potency was 54.5 µM (active).
For `CC(=O)/C=C/c1ccc2c(c1)OCO2`, the Potency was 68.9 µM (active).
For `O=C1C=CC(=O)c2ccccc21`, the Potency was 19.3 µM (active).
With `CCCSP(=O)(OCC)SCCC` the Potency was “inactive”.
With `C[C@]12CC[C@H](O)C[C@H]1CC[C@@H]1[C@@H]2C[C@@H](O)[C@]2(C)[C@@H](C3=CC(=O)OC3)CC[C@]12O` the Potency was “inactive”.
For `O=[N+]([O-])c1cc(Cl)ccc1Cl`, the Potency was “inactive”.
For `O=C(CCl)Nc1ccccc1`, the Potency was 48.6 µM (active).
With `CC(C)(O)c1cnn2c(-c3ccc(F)c(-c4c(F)cccc4C#N)c3)cnc2n1` the Potency was 61.1 µM (active).
In the case of `C[CH2][Hg][N]1C(=O)C2C(C1=O)C1(Cl)C(Cl)=C(Cl)C2(Cl)C1(Cl)Cl` (stereo not given), the Potency is reported as 7.3 µM (active).
With `O=[N+]([O-])c1cc([N+](=O)[O-])c2ccccc2c1` the Potency was 4.33 µM (active).
With `CC[C@H]1C[C@@H]2C[C@H]3c4[nH]c5ccc(OC)cc5c4CCN(C2)[C@@H]13` the Potency was 60.1 µM (active).
In the case of `CN(CCCC(O)c1cccnc1)N=O` (stereo not given), the Potency is reported as “inactive”.
For `COC(=O)N(C(=O)N1CO[C@@]2(C(=O)OC)Cc3cc(Cl)ccc3C2=N1)c1ccc(OC(F)(F)F)cc1`, the Potency was 23.5 µM (active).
In the case of `CC(C)(C)OO`, the Potency is reported as “inactive”.
With `CC1(C)CN=C(NN=C(/C=C/c2ccc(C(F)(F)F)cc2)/C=C/c2ccc(C(F)(F)F)cc2)NC1` the Potency was 17.2 µM (active).
For `N#CCCO`, the Potency was “inactive”.
For `CCOC(=O)c1ccccc1S(=O)(=O)NC(=O)Nc1nc(Cl)cc(OC)n1`, the Potency was “inactive”.
For `CCN(CC)c1c([N+](=O)[O-])cc(C(F)(F)F)c(N)c1[N+](=O)[O-]`, the Potency was 27.3 µM (active).
`ClC1=C(Cl)[C@]2(Cl)[C@@H]3[C@@H](Cl)[C@@H](Cl)C[C@@H]3[C@@]1(Cl)C2(Cl)Cl` was tested, and the Potency was “inactive”.
`CCSC(C)CC1CC(=O)C(/C(CC)=N/OC/C=C/Cl)=C(O)C1` (stereo not given) was tested, and the Potency was “inactive”.
`COc1ccc([N+](=O)[O-])cc1O` was tested, and the Potency was “inactive”.
`N#Cc1ccc(O)cc1` was tested, and the Potency was “inactive”.
In the case of `Cc1cccc(OP(=O)(Oc2cccc(C)c2)Oc2cccc(C)c2)c1`, the Potency is reported as “inactive”.
With `Cc1ccc(CCl)cc1` the Potency was “inactive”.
With `Oc1c(Cl)c(Cl)cc(Cl)c1Cl` the Potency was 66.7 µM (active).
`O=C1c2ccccc2C(=O)C1C(=O)C(c1ccccc1)c1ccc(Cl)cc1` (stereo not given) was tested, and the Potency was 21.7 µM (active).
For `CCOC(=O)C1(c2ccccc2)CCN(CCC(C#N)(c2ccccc2)c2ccccc2)CC1`, the Potency was 29.8 µM (active).
In the case of `COc1ccc(/C(=C/C(=O)N2CCOCC2)c2ccc(Cl)cc2)cc1OC`, the Potency is reported as 1.54 µM (active).
With `CC(O)C#N` (stereo not given) the Potency was “inactive”.
With `Cc1ccc(C(=O)Cl)cc1` the Potency was “inactive”.
For `Cc1cc(N=Nc2ccccc2C)ccc1N`, the Potency was 54.5 µM (active) and 48.6 µM (active).
With `CN(C)CCc1c[nH]c2ccc(O)cc12` the Potency was “inactive”.
In the case of `C[C@H]1O[C@@H](O[C@H]2[C@@H](O)C[C@H](O[C@H]3[C@@H](O)C[C@H](O[C@H]4CC[C@@]5(C)[C@H](CC[C@@H]6[C@@H]5CC[C@]5(C)[C@@H](C7=CC(=O)OC7)CC[C@]65O)C4)O[C@@H]3C)O[C@@H]2C)C[C@H](O)[C@@H]1O`, the Potency is reported as “inactive”.
For `CC(C)C(=O)Cl`, the Potency was “inactive”.
In the case of `ClC1=C(Cl)C2(Cl)C3C(Cl)C(Cl)CC3C1(Cl)C2(Cl)Cl` (stereo not given), the Potency is reported as 60.9 µM (active) and 48.6 µM (active).
`N#Cc1ccccc1N` was tested, and the Potency was “inactive”.
For `O=C(Cl)c1ccc(Cl)cc1`, the Potency was “inactive”.
In the case of `Clc1ccc(Oc2ccccc2)cc1`, the Potency is reported as “inactive”.
